Source: PubChem
PostGolgi ctrl: growth inhibition of yeast control strain, primary screen, counter-screen for post-Golgi transport modulator project. efflux-deficient yeast background strain, growth absorbance A615, 16 h. inhibition, % at 10 µM. 5% of 98,000 active
MT1-MMP txn act: MT1-MMP promoter reporter activation – cell-based, luciferase luminescence, primary screen; HT1080 MT1-MMP promoter luciferase reporter, overnight; hits give high values; activation factor at 10 µM; 0.16% of 86,000 active;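 active = activation factor of at least 2 for MT1-MMP transcription at 10 µM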
Measles CPE: compounds protecting cells from measles virus cytopathic effect, primary screen, measles RdRp inhibitor project, single point, MLSMR library, absorbance; protection (pct of control), % at 4 µM; AID 841, 2007; 1.5% of 140,000 active; Measles virus-infected cells, CPE protection; in the data active = protection mostly above about 24%, no sharp cut-off; inactive = mostly below about 26%
PostGolgi yeast: phenotypic screen on post-Golgi transport, primary screen; 0.9% of 98,000 active; AID 739, 2007; post-Golgi transport phenotypic cell assay; inhibition, % at 10 µM;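 note: yeast cells grown in 1536-well plates; yeast grown about 18 h at 30C before absorbance read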
Starred values were filed as active, the others as inactive; · = no result given. Compounds with a hit are over-represented: about 5.3% of the library has one in this group of screens. Cut-off read from the data, not from the text of the source, unless noted: active = inhibition above about 30%; inactive = the rest.

SMILES	PostGolgi ctrl	MT1-MMP txn act	Measles CPE	PostGolgi yeast
CCC(c1nnc(SCC(=O)N2CC3(C)CC2CC(C)(C)C3)o1)N(C)C (configuration not stated)	-2	1.2	48*	-5
CCCC/C=C/C(NC(=O)c1ccc(C(F)(F)F)cc1)c1ccccc1 (configuration not stated)	·	1.9	·	·
COCCNC(=O)[C@H](C)/C=C/C(NC(=O)OCc1ccccc1)c1ccc(C(=O)OC)cc1 (some centres not stated)	·	1.1	·	·
COc1cc(CNCc2ccccn2)ccc1OCc1cccc(Cl)c1	1	·	7	6
O=C(OCc1ccccc1)c1cn(-c2ccccc2)nc1-c1ccncc1	37*	1.1	4	22
CC(=O)Oc1ccc(NC(=O)CSc2ccccc2)cc1	37*	1.4	10	-8
CC1(C)CC(O)C(C(O)c2cccc([N+](=O)[O-])c2)C(C)(C)N1 (configuration not stated)	·	·	5	·
CCN(CC)S(=O)(=O)c1ccc(NC(=O)CC(NC(C)=O)c2ccccc2)cc1 (configuration not stated)	40*	1.1	5	-7
Clc1ccc(OCc2nc(-c3ccccn3)no2)c(Br)c1	31*	0.9	5	-1
Cc1nc(CC(=O)c2ccc(O)cc2O)cs1	-7	1.3	7	4
CCSc1ncc(/C=N/Nc2ccc(Cl)cc2)n1C	23	·	0	32*
CC(C)(C)NS(=O)(=O)c1cnc(Cl)c(Cl)c1	2	·	5	3
O=C(CSC1CC(=O)N(CC(c2ccccc2)c2ccccc2)C1=O)Nc1ccc(Cl)cc1 (configuration not stated)	41*	·	5	11
O=Cc1ccccc1OS(=O)(=O)c1ccccc1	·	·	12	·
c1cncc(-c2nc(NCc3ccco3)c3ccccc3n2)c1	57*	1.3	2	-5
COc1ccc2nc(Nc3nc(C)c(CCC(C)C)c(=O)[nH]3)nc(C)c2c1	31*	0.9	4	-1
Cc1cc(C(=O)CSc2nncs2)c(C)n1-c1c(C)n(C)n(-c2ccccc2)c1=O	36*	1.2	7	-6
COc1ccc2[nH]c3c(NCc4ccco4)ncnc3c2c1	2	2.1*	5	0
CN1CCN(CC(=O)N2c3ccccc3C(C)(c3ccccc3)CC2(C)C)CC1 (configuration not stated)	36*	1	20	-4
Cc1ccc(S(=O)(=O)/N=C(\N)Nc2nc(C)c3cc(C)c(C)cc3n2)cc1	40*	·	5	-7
Brc1ccc(-c2nc3ncccn3c2NC2CCCCC2)o1	45*	1.1	7	4
FC(F)(F)c1nc(N2CCCC2)ncc1-c1nnnn1-c1ccc(Cl)cc1	58*	·	16	22
CCCC[C@@H]1C[C@H]1C(NC(=O)c1ccco1)c1ccc(-c2ccccc2)cc1 (some centres not stated)	·	1	·	·
O=C(Cc1ccc(S(=O)(=O)N2CCCCC2)s1)Nc1ccc(F)c(F)c1	·	·	5	·
CCOC(=O)c1ccc(NC(=O)CN(C)S(=O)(=O)c2ccc(Br)s2)cc1	·	·	3	·
SMILES	PostGolgi ctrl	MT1-MMP txn act	Measles CPE	PostGolgi yeast
O=C(Nc1sc2c(c1C(=O)c1ccccc1)CCCC2)c1cccnc1	·	·	15	·
O=C(NCc1ccco1)c1ccc2c(c1)C(=O)N(Cc1ccccc1)C2=O	44*	1.2	16	-4
CCC(=O)Oc1ccc2oc(=O)cc(C)c2c1	·	·	9	·
O=C(Nc1nnc(-c2cccs2)o1)c1ccco1	7	1.1	14	2
C=CC(=O)NCCCc1cc(C(C)(C)C)c(O)c(C(C)(C)C)c1	·	·	23	·
Cn1c2c(c(=O)n(C)c1=O)C(C(F)(F)F)(C(F)(F)F)N=C(CCC1CCCCC1)N2	·	·	4	·
O=C1NC(NS(=O)(=O)c2ccc(Cl)cc2)(C(F)(F)F)C(=O)N1Cc1cccnc1 (configuration not stated)	·	1.1	19	·
CC1(C)CC(=O)C2=C(C1)Oc1ncn(Cc3ccco3)c(=N)c1C2c1ccccc1 (configuration not stated)	34*	1.2	7	2
N/C(Cc1ccc(Cl)cc1)=N\OC(=O)c1ccc2ccccc2c1	81*	1.2	2	21
Cc1cccc(NC(=O)C2SC(=Nc3c(C)cccc3C)C(C(=O)N3CCOCC3)=C2N)c1 (configuration not stated)	·	·	12	·
COC(=O)CSc1nc2cc3c(cc2cc1C#N)OCO3	-5	1	21	20
COc1ccc(C2NCCC3(O)CCCCC23)c(OC)c1OC (configuration not stated)	1	1.1	35*	-1
CCOc1cc(CNCCO)cc(Br)c1OCc1ccccc1Cl	15	·	8	3
Cn1c(=O)c2c(nc(N3CCc4ccccc4C3)n2Cc2ccccc2F)n(C)c1=O	47*	1.2	23	9
Cc1ccccc1NC1=C/C(=N\S(=O)(=O)c2cccs2)c2ccccc2C1=O	101*	·	4	107*
COC(=O)[C@@]1(Cc2ccc(F)cc2)[C@H]2c3cc(C(=O)N(C)C)n(CCc4ccc(O)c(O)c4)c3C[C@H]2CN1C(=O)c1ccccc1	·	1.1	·	·
CCOC(=O)C1CCCN(C(=O)c2ccc3c(=O)n(CCOC)c(=S)[nH]c3c2)C1 (configuration not stated)	·	1	28*	·
CCCc1nc(N2CCOCC2)c2sc(=S)n(-c3ccccc3)c2n1	-1	·	5	-4
COC(=O)c1cc(NC(=O)CN(c2ccc(OC)cc2)S(=O)(=O)c2ccc(F)cc2)ccc1Cl	·	·	19	·
COc1ccc(C(=O)Cc2ccc(F)cc2)c(OC)c1	·	·	12	·
COc1ccc(COC(=O)NC2CCN(S(=O)(=O)c3ccc(OC)cc3)CC2)cc1	4	·	3	-3
Cc1ccccc1NC(=O)Nc1nnc(Cc2ccc([N+](=O)[O-])cc2)s1	·	·	29	·
Cc1cccc2cc(CN(Cc3ccco3)C(=O)NC3CCCCC3)c(=O)[nH]c12	41*	0.9	7	-3
Cc1ccc(N2CCN(S(=O)(=O)N3CCCCCC3)CC2)cc1Cl	0	1.2	5	31*
Clc1ccc(-c2cn3c(n2)-c2ccccc2C3)cc1Cl	·	·	11	·
SMILES	PostGolgi ctrl	MT1-MMP txn act	Measles CPE	PostGolgi yeast
Cc1onc(-c2c(F)cccc2Cl)c1C(=O)Nc1cccc2nsnc12	42*	1	6	2
O=C(CSc1nc2ccccc2o1)Nc1ccccc1N1CCOCC1	5	1.1	48*	-21
C/C(=N/NC(=O)c1ccc(Br)o1)c1cccc(NC(=O)c2ccc(C)o2)c1	·	·	7	·
CCCc1cc(=O)[nH]c(Nc2ccc(N3CCCCC3)cc2)n1	11	·	8	7
COc1ccc(-c2csc(NC(=O)C3CCCCN3S(=O)(=O)c3ccccc3)n2)cc1 (configuration not stated)	52*	1.1	5	6
O=C(Nc1ccccc1N1CCCCC1)c1ccccc1F	34*	1	5	-4
CCOC(=O)N1CCN(C(=O)CSCC(=O)Nc2nc(-c3ccc(Cl)s3)cs2)CC1	·	1.2	19	·
COc1cccc(CN(c2ccc3c(c2)CCC3)S(=O)(=O)c2ccc(-n3cnnn3)c(OC)c2)c1	·	·	6	·
